Reference: paper PMC12864922, “TDP-43 directly inhibits mRNA accumulation in neurites through modulation of mRNA stability”
The full ranking holds about 9,900 sequences; the median of “r (bound/input frequency ratio)” is about 0.7, and the highest 2% start at about 6.5. For the sample, the highest values were picked, then their nearest neighbours and some sequences at random.

B1: ENSMUSG00000043670.158|Diras1 (ssRNA)
RNA: GGGAGUUCUACAGUCCGACGAUCGCUUCGAUAUCCGCAUGCUACUGCUGAGAUAGAGACCUUGGCACAGUGGCACCUCGACAGCCACCCCGACUGGGGGUUUGGGGUGCUGAGGGUGGGGUGCCCAGCUGAGAGUCUAUCAGCAAAGUCCCUGUGUGCGGUGAUAGGACUAGUGGCUGCUGCCCUAGGGCUCUGACAGAAUCUGAGCCUCUUUGCUGGUCAUGUGUACUCUGGAGACUGUCCCCCAUGUCUGCCCUGAGUUACGGAGCCCCUGUGGUAUCUGCGAGACUGUCCAGGAGACUUGCUCUUGCGGUCGCACUAGUGUGGAAUUCUCGGGUGUCAAGG
B2: ENSMUSG00000022095.20|Fam160b2|21:25;227:231 (ssRNA)
RNA: GGGAGUUCUACAGUCCGACGAUCGCUUCGAUAUCCGCAUGCUAGGUGGGGGAAGAUUCCUGCCACACAACUUCUGCCCACGGGCAGUCUCCUGCCUGGCCAUGCUGCCACUCUGUCCUCCAUGCCGGGGACUUCAGCUGCAGGACACCUCACCUGUUGACCCCACGAGCUGAGGUUUCAAGGAGGUGCUGGCUCCUAAGGCAGUGGUAUUCUUGGAGCCUUUUAGAGGAGCUAGAGGAUGGCCAGUGAGCGCCUAGAUGCUGCCCUGCAACACAUGCGUGACUAUCUCUGCUAUAUUGUGACCCUCUUGCGGUCGCACUAGUGUGGAAUUCUCGGGUGUCAAGG
B3: ENSMUSG00000035202.138|Lars2 (ssRNA)
RNA: GGGAGUUCUACAGUCCGACGAUCGCUUCGAUAUCCGCAUGCUAAUAAAGGAUUUUAAAUUUUUUUACAAGUGAGAACCUAGCAUGUCAAGGUCCUAGGUUCCAUCUCCAACACGAAAAAAGCAAGGCAACUCUACCAAAGAAACUAAUUACAUACUUGUAUUCCCAAUAUGUGAGAAGCUGAGGAAGGAGGAUCAUGAGUUUAAAGCCAUCCUUGGUUACAUGAGACUCUUGUCUCAAAGAACUACCAGGGAUCCUAAUGGACAACAAAGGUUGAAAACCAUUGAAUUAAUAAAUGUUGUGAACUCUUGCGGUCGCACUAGUGUGGAAUUCUCGGGUGUCAAGG
B4: ENSMUSG00000061578.722|Ksr2 (ssRNA)
RNA: GGGAGUUCUACAGUCCGACGAUCGCUUCGAUAUCCGCAUGCUAUCUCUGAAUGUACGUGGGGGACUCCAACAGAUGUUGGGAGAAGACUCAAUAUGAGCAUACGGGGUCAUUGUUCAAUCCUGUAUCAAGACCUUGGAGUUGUCUAAGGCUGUGGGUUUUAAAUACCUGCUGCAGGCCUCCCAUCUCUGGCUCUUUGUUUCCACUCUGGCCCAAGUUUGAGUCUCCAUAUGGGCCCUUCCUGUCCUCAUGCCCUGCCUGUCUUCAUUCCACCCAUCCACCCUCCUAAGGAUUGGUCUUGUUCCCUCUUGCGGUCGCACUAGUGUGGAAUUCUCGGGUGUCAAGG
B5: ENSMUSG00000058297.267|Spock2 (ssRNA)
RNA: GGGAGUUCUACAGUCCGACGAUCGCUUCGAUAUCCGCAUGCUAUGAUAUAUUUGAUGAAGAAUUCCUUACCUGGGCCUCUGAUACCCUUUGGUACGCGUACGUGUGUGUGGCGCGUAUACGUGUGUGUGUGUGUGUGUGUGUGUGUGUGUGUGUGUGUGUGUGAGAGAGAGAGAGAGAGAGAGAGAGAGAGAGAGAGAGAAAGAGAGAGAGAAUGAGAGAGAAUGAGAGAGAGAAUACCCGAGGGCCACCCUGAUGCCCAGGAAGAGUGAGGGCAGCCCCCUGUGUGGUGGAAGAGGCUGGGCCUCUUGCGGUCGCACUAGUGUGGAAUUCUCGGGUGUCAAGG
B6: ENSMUSG00000058297.268|Spock2 (ssRNA)
RNA: GGGAGUUCUACAGUCCGACGAUCGCUUCGAUAUCCGCAUGCUAAUUUGAUGAAGAAUUCCUUACCUGGGCCUCUGAUACCCUUUGGUACGCGUACGUGUGUGUGGCGCGUAUACGUGUGUGUGUGUGUGUGUGUGUGUGUGUGUGUGUGUGUGUGUGAGAGAGAGAGAGAGAGAGAGAGAGAGAGAGAGAGAGAAAGAGAGAGAGAAUGAGAGAGAAUGAGAGAGAGAAUACCCGAGGGCCACCCUGAUGCCCAGGAAGAGUGAGGGCAGCCCCCUGUGUGGUGGAAGAGGCUGGGCAGCUAGCUCUUGCGGUCGCACUAGUGUGGAAUUCUCGGGUGUCAAGG
B7: ENSMUSG00000058297.266|Spock2 (ssRNA)
RNA: GGGAGUUCUACAGUCCGACGAUCGCUUCGAUAUCCGCAUGCUAUUUCCUUGAUAUAUUUGAUGAAGAAUUCCUUACCUGGGCCUCUGAUACCCUUUGGUACGCGUACGUGUGUGUGGCGCGUAUACGUGUGUGUGUGUGUGUGUGUGUGUGUGUGUGUGUGUGUGUGUGAGAGAGAGAGAGAGAGAGAGAGAGAGAGAGAGAGAGAAAGAGAGAGAGAAUGAGAGAGAAUGAGAGAGAGAAUACCCGAGGGCCACCCUGAUGCCCAGGAAGAGUGAGGGCAGCCCCCUGUGUGGUGGAAGAGGCUCUUGCGGUCGCACUAGUGUGGAAUUCUCGGGUGUCAAGG
B8: ENSMUSG00000058297.271|Spock2 (ssRNA)
RNA: GGGAGUUCUACAGUCCGACGAUCGCUUCGAUAUCCGCAUGCUAUACCUGGGCCUCUGAUACCCUUUGGUACGCGUACGUGUGUGUGGCGCGUAUACGUGUGUGUGUGUGUGUGUGUGUGUGUGUGUGUGUGUGUGUGUGAGAGAGAGAGAGAGAGAGAGAGAGAGAGAGAGAGAGAAAGAGAGAGAGAAUGAGAGAGAAUGAGAGAGAGAAUACCCGAGGGCCACCCUGAUGCCCAGGAAGAGUGAGGGCAGCCCCCUGUGUGGUGGAAGAGGCUGGGCAGCUAGCUACUGGGGACCUUGUGCCUCUUGCGGUCGCACUAGUGUGGAAUUCUCGGGUGUCAAGG
B9: ENSMUSG00000031028.129|Tub (ssRNA)
RNA: GGGAGUUCUACAGUCCGACGAUCGCUUCGAUAUCCGCAUGCUACCAAAUAUCUGAGUGGAUGGGGAUGAUAGGAGUCAUCCAGUAGACUCCCUACAUCAGGGCUCUCAGCAGCCCCAGCACAACACCUAUGACACACACACAGGAUCUAGGUCACCAUUCAAGUAAUGGUAUGCUUCAGGAAGAAUGUCCUCUCUGGGAAGACUCAGCUCCCAUUAUUGCCAGCAUGCCAUGAUCAGUGAGGGCUGUGUGCCAUGCUUAGGGGGAUGGCGCAGGGUGAGGGGAGCAGAGGAUAUUUUAGGGCCCUCUUGCGGUCGCACUAGUGUGGAAUUCUCGGGUGUCAAGG

Each binder was assayed against TDP-43 (Homo sapiens, UniProt Q13148 1-414) (assay: RNA Bind-n-Seq with designed 260-mer pool; 25 mM Tris-HCl, 150 mM KCl, 3 mM MgCl2, BSA (printed 500 mg/mL), 20 units/mL SUPERase IN; pH not stated; 500 nM RNA pool, 1 h, 4 C; TDP-43 5, 50, 500 nM; high values mean tight binding). Details: protein: recombinant; tags: SBP (GST cleaved off with PreScission; pGEX-GST-SBP).
Chain of TDP-43 (Q13148 whole entry): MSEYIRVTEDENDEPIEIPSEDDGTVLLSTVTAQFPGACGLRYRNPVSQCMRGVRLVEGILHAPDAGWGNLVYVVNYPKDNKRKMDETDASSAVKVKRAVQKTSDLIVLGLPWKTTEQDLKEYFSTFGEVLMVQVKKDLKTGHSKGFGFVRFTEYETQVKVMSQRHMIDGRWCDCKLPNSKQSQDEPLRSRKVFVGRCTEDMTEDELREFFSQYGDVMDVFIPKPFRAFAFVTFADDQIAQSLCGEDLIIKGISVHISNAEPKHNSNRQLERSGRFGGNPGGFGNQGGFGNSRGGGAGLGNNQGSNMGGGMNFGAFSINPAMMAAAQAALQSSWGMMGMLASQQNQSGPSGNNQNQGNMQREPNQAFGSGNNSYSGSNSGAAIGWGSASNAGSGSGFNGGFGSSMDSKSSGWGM
In short: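 For each oligo, R gives binding as its mapped-read-normalized abundance after pulldown divided by its abundance in input. Bead-captured SBP-tagged TDP-43 (5, 50 or 500 nM) was incubated with 500 nM of an in vitro-transcribed 260-nt 3′ UTR oligo pool for 1 h at 4 °C in 25 mM Tris-HCl, 150 mM KCl, 3 mM MgCl2, BSA and SUPERase IN on streptavidin beads. Washed, biotin-eluted RNA was reverse transcribed, PCR-amplified and sequenced.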
B1 was tested, and the binding signal was 0.372 R (bound/input frequency ratio).
With B2 the binding signal was 0.271 R (bound/input frequency ratio).
For B3, the binding signal was 0.101 R (bound/input frequency ratio).
B4 was tested, and the binding signal was 1.64 R (bound/input frequency ratio).
With B5 the binding signal was 8.95 R (bound/input frequency ratio).
B6 was tested, and the binding signal was 2.37 R (bound/input frequency ratio).
B7 was tested, and the binding signal was 5.83 R (bound/input frequency ratio).
For B8, the binding signal was 8.28 R (bound/input frequency ratio).
B9 was tested, and the binding signal was 0.521 R (bound/input frequency ratio).
